Measurements published in PubChem BioAssay AID1259417 (TB Discovery Research, Infectious Disease Research Institute, 2018).
Among all 1,100 compounds or so, about 760 (69%) were called active. How the calls were made is not given here. The set was probably picked from earlier hits. The list shows a part of the results.

Assay: M. tuberculosis growth inhibition, HTS (AID 1259417);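 further: bacteria grown with compound for 5 days at 37 °C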
Conditions: stronger effect = higher value, concentration not given here
[1] = M. tuberculosis DsRed fluorescence growth inhibition
[2] = M. tuberculosis growth inhibition

Row | SMILES | inhibition [1] | inhibition [2] [%]
1 | CCOC(=O)C1=C(c2ccc(C)cc2)C(=O)c2ccccc2C1=O | 14.4% (inactive) | 16.3
2 | C=CCOC(=O)COc1ccc2cc(-c3ccccc3)c(=O)oc2c1 | 93.1% (active) | 97
3 | O=C(OCn1nnc2ccccc2c1=O)c1ccccc1 | 40.5% (active) | 44.9
4 | CC(=N/N=C1\NC(=O)C(Cc2ccc(Cl)cc2)S1)c1ccc(F)cc1 (stereo not given) | 5% (inactive) | -11.9
5 | CCc1nc2sc(C(=O)NCc3ccc(F)cc3)c(N)c2c(C(F)(F)F)c1C | 41.1% (active) | 20.9
6 | CC(=O)c1cccc(Nc2cc(C)nc3c2ccc2ccccc23)c1 | 10.9% (inactive) | -33.8
7 | CCN(CC)c1ccc(NC(=O)c2ccc([N+](=O)[O-])o2)c(C)c1 | 98.8% (active) | 99.7
8 | CCOC(=O)CSc1nc(N)c(C#N)c(-c2cccs2)c1C#N | -3.66% (inactive) | 10.2
9 | COc1ccccc1-c1coc2cc(OCC(=O)OC3CCCCC3)ccc2c1=O | 40.7% (active) | 66.9
10 | CCCCC(=O)Nc1nnc(-c2ccc3c(c2)CCCC3)o1 | 25.2% (active) | 57.9
11 | CC(C)(C)c1cnc(NC(=O)c2ccccc2O)s1 | 71.4% (active) | 28.1
12 | CC(=O)N1CCN(c2cc3c(cc2F)c(=O)c(C(=O)O)cn3C2CC2)CC1 | 97.5% (active) | 97.7
13 | CC(=O)c1cccc(Nc2nc(-c3ccccn3)cs2)c1 | 70.5% (active) | 74.6
14 | CN(Cc1ccccc1)C(=S)NC(=O)c1cccs1 | 23.4% (active) | 33.4
15 | CC12CC3CC(C)(C1)CC(CNCc1ccccc1O)(C3)C2 | 98.9% (active) | 99.3
16 | CCOc1ccc(NC(=O)CSc2nnc(Cc3ccc(OC)cc3)o2)cc1 | 3.01% (inactive) | 2.07
17 | COc1ccc(C(=O)CCN2CCCC(C)C2)cc1 (stereo not given) | 13.2% (inactive) | 13.2
18 | CCOC(=O)COc1cccc(C=C2Oc3cc(OC)ccc3C2=O)c1 | 31.7% (active) | 54
19 | O=C(Nc1nnc(-c2ccc3c(c2)CCCC3)o1)c1cc(Cl)sc1Cl | 52.2% (active) | 48.6
20 | O=C(NCCc1ccc(F)cc1)NC12CC3CC(CC(C3)C1)C2 | 100% (active) | 96.2
21 | COC(=O)CSc1cc(SCC(=O)OC)c(C#N)c(SCC(=O)OC)c1 | 28.8% (inactive) | 23.9
22 | CC(=O)c1ccc(NC(=O)Nc2cc(OCC(F)(F)F)cc(OCC(F)(F)C(F)F)c2)cc1 | 1.19% (inactive) | 22.7
23 | Cc1ccc(Nc2nnc(SCC(=O)Nc3cccnc3Cl)s2)cc1C | 3.89% (inactive) | -3.4
24 | CCOC(=O)c1c(NC(=O)c2ccccc2C)sc(C)c1-c1ccc(OC)c(OC)c1 | -3.52% (inactive) | -17.9
25 | CCn1c(C=Cc2ccc([N+](=O)[O-])o2)nc2ccc(I)cc2c1=O | 36.1% (active) | 34.3
26 | S=C(NCc1ccc(Cl)cc1)N1CCN(CC=Cc2ccccc2)CC1 | 5.55% (inactive) | -11
27 | CC(Nc1nc(N2CCN(C(=O)c3ccc(Cl)cc3)CC2)nc2ccccc12)c1ccccc1 (stereo not given) | 0.606% (inactive) | -19.8
28 | O=C(Nc1nnc(-c2cc(Cl)ccc2Cl)o1)c1ccc(Cl)cc1Cl | 11.8% (inactive) | 9.57

Row | SMILES | inhibition [1] | inhibition [2] [%]
29 | CC(=NNc1nc(=O)[nH]nc1C)c1ccccc1O | 98.6% (active) | 98.8
30 | Cc1ccc(Cc2ccc(C(=O)Nc3ccc(C)c(C)c3)o2)cc1 | 99.7% (active) | 99.7
31 | O=C(c1ccco1)N(CCCn1ccnc1)c1nc2c(F)cc(F)cc2s1 | 97.5% (active) | 98.1
32 | Cc1ccc(S(=O)(=O)NC(=O)Oc2cccc3cccnc23)cc1 | -0.272% (inactive) | -10.4
33 | O=c1[nH]c(C=Cc2cccc3ccccc23)nc(O)c1[N+](=O)[O-] | 3.53% (inactive) | 9.27
34 | CCOC(=O)c1c(-c2ccc(C)o2)csc1NC(=S)NC(=O)N(C)C | 2.65% (inactive) | -1.32
35 | O=C(c1cccs1)N(CCCn1ccnc1)c1nc2c(F)cc(F)cc2s1 | 73.3% (active) | 81.6
36 | COc1ccc(NC(=O)CC23CC4CC(CC(C4)C2)C3)cc1Cl | 97.4% (active) | 86.9
37 | CN1CCN(c2cc(-c3ccccc3)nc3c(C(F)(F)F)cccc23)CC1 | 93% (active) | 71
38 | CCC(C(=O)Nc1ccc(CC(=O)OC)cc1)c1ccccc1 (stereo not given) | 70.5% (active) | 93.3
39 | Clc1ccc(COc2ccc3ccccc3c2CNCc2cccnc2)c(Cl)c1 | 73.9% (active) | 65.8
40 | O=c1oc2ccccc2nc1/C=C(O)/C=C\c1ccccc1 | 99.1% (active) | 98.9
41 | Cc1ccc(C)c(-c2nnc(NC(=O)c3ccc([N+](=O)[O-])o3)o2)c1 | 12.4% (inactive) | 1.93
42 | CC(C)(C)c1ccc(C(=O)Nc2nc3ccccc3[nH]2)cc1 | 65.8% (active) | 86.5
43 | COc1ccc(C2(C(=O)Nc3ccc(Br)cc3)CCCC2)cc1 | 63.2% (active) | 81.4
44 | Cc1oc2c(c1C(=O)Nc1cccc3ccccc13)CCCC2 | 13.4% (inactive) | 21.7
45 | O=C1C=C(c2ccccc2)C(=O)c2ccccc21 | 12% (active) | 58.3
46 | Cc1ccc(C(C)C)c(OCCCCn2ccnc2)c1 | 98.9% (active) | 100
47 | COC(=O)c1sccc1NC(=O)c1c(F)c(F)c(F)c(F)c1F | 99.1% (active) | 97.7
48 | CC1CC(C)CN(C(=O)c2ccc(CNc3c(N4CCCC4)c(=O)c3=O)cc2)C1 (stereo not given) | 97.5% (active) | 90
49 | O=C(c1cccc(Cl)c1)N1N=C(c2ccc(Cl)cc2)CC1(O)C(F)(F)F (stereo not given) | 7.75% (inactive) | 23.1
50 | CC(C)=CCN1CCN(CCC2=C(C)CCCC2(C)C)CC1CCO (stereo not given) | -2.34% (inactive) | -26.9
51 | CCn1nnc(NC(=O)c2sc3ccccc3c2Cl)n1 | 41.4% (active) | 47.8
52 | COC(=O)CSc1nc2c(c(-c3ccc(C)o3)c1C#N)CCCC2 | 4.49% (inactive) | -17
53 | CCOC(=O)Cn1nnc(-c2ccc(OCc3ccccc3F)cc2)n1 | 50% (active) | 91.6
54 | CN(C)c1ccc(NC(=O)c2ccncc2)cc1 | 98% (active) | 100
55 | CCN(CC)CCn1c(=N)n(CC(O)COc2ccc(Cl)cc2Cl)c2ccccc21 (stereo not given) | 100% (active) | 98
